Results filed as inconclusive are left out. Entries that show only a call come without a potency. Calls of active or inactive are those of the source. Calls follow the shape of the dose curve; as a rule, active = well fitted inhibition curve with a large enough effect; inconclusive = small, poorly fitted or top-dose-only effect; inactive = no such curve, though single readings can be large or run the other way. Numbered stars: 1 amine (or outer) side, 2 acyl side, 3 side chain; on linkers, the order of the positions; unused ones are H or OH. Bridge positions count the residues as written; N and C are the ends. Square brackets hold non-standard residues; d marks the D form. Peptide text beside a SMILES is read from it. I, II: the chains in the order shown. Actinocin(9to1) = Cc1c2oc3c(C)ccc(C(=O)[*:1])c3nc-2c(C(=O)[*:2])c(N)c1=O; NMeV = CN[C@H](C(=O)O)C(C)C; Sar = CNCC(=O)O
test: qHTS to identify inhibitors of the type 1 interferon - major histocompatibility complex class I in skeletal muscle: Secondary screen by immunofluorescence; details: C25cl48 myoblasts, IFN-b induced HLA-ABC immunofluorescence, 24 h, Viability; series mostly up to 49.8 µM; also: nearly all actives have a fitted effect of over 70% in size
How it was run: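 Immortalized human myoblasts C25cl48 were stimulated with 4.0 ng/ml IFN-beta and exposed to an 11-point 1:3 compound titration, top 50 uM, for 24 h at 37 C. They were then fixed and immunostained for HLA-ABC, and quantified by laser scanning cytometry.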
Potency is read from the fitted curve at half-maximal effect.

| SMILES | Potency |
| --- | --- |
| COc1cc(F)ccc1-c1ncnc(Nc2cccc(CS(C)(=N)=O)c2)n1 (stereo not given) | inactive |
| CN1CCN(C(=O)c2ccc3cc(CCNc4ncnc5ccc(C#N)cc45)ccc3c2)CC1 | inactive |
| CC(C)(C)c1cnc(CSc2cnc(NC(=O)C3CCNCC3)s2)o1 | inactive |
| CC(C)C[C@H](NC(=O)CNC(=O)c1cc(Cl)ccc1Cl)B1OC(=O)CC(CC(=O)O)(C(=O)O)O1 (stereo not given in full) | inactive |
| COc1cc(Nc2ncc(F)c(Nc3ccc4c(n3)NC(=O)C(C)(C)O4)n2)cc(OC)c1OC | inactive |
| COc1ccc(-c2nc(N3CCOCC3)c3sc(CN(C)c4ncc(C(=O)NO)cn4)cc3n2)cn1 | inactive |
| OC1CCC(Oc2cccc3cnc(Nc4ccc5nc[nH]c5c4)nc23)CC1 (stereo not given) | inactive |
| CC(=O)OCC(=O)[C@@]1(O)CC[C@H]2[C@@H]3CCC4=CC(=O)C=C[C@]4(C)[C@H]3[C@@H](O)C[C@@]21C | inactive |
| CCOC(=O)C1=C(C)NC2=C(C(=O)CC(C)(C)C2)C1c1ccc(-c2ccccc2)cc1 (stereo not given) | inactive |
| CC1(C)CC(=O)c2c(C(F)(F)F)nn(-c3ccc(C(N)=O)c(NC4CCC(OC(=O)CN)CC4)c3)c2C1 (stereo not given) | inactive |
| O=C(/C=C\n1cnc(-c2cc(C(F)(F)F)cc(C(F)(F)F)c2)n1)NNc1cnccn1 | inactive |
| Cc1c2oc3c(C)ccc(C(=O)N[C@@H]4C(=O)N[C@H](C(C)C)C(=O)N5CCC[C@H]5C(=O)N(C)CC(=O)N(C)[C@@H](C(C)C)C(=O)O[C@@H]4C)c3nc-2c(C(=O)N[C@@H]2C(=O)N[C@H](C(C)C)C(=O)N3CCC[C@H]3C(=O)N(C)CC(=O)N(C)[C@@H](C(C)C)C(=O)O[C@@H]2C)c(N)c1=O (I: T[dV]P[Sar][NMeV] / II: T[dV]P[Sar][NMeV]; ester I:1-I:C, II:1-II:C; linker I:N-II:N via Actinocin(9to1)) | inactive |
| CCCCC(=O)O[C@]1(C(=O)CO)[C@@H](C)C[C@H]2[C@@H]3CCC4=CC(=O)C=C[C@]4(C)[C@@]3(F)[C@@H](O)C[C@@]21C | inactive |
| COc1cccc2nc(-c3cccs3)nc(NN3C(=O)C=C(C)C3=O)c12 | 16.2 µM (active) |
| CNC(=O)c1cc(Oc2ccc(NC(=O)Nc3cc(C(C)(C)C)nn3-c3ccc4ncccc4c3)c(F)c2)ccn1 | inactive |
| O=C(/C=C/c1ccc(CN(CCO)CCc2c[nH]c3ccccc23)cc1)NO | inactive |
| Cc1[nH]c2ccccc2c1CCNCc1ccc(/C=C/C(=O)NO)cc1 | inactive |
| CC(C)(C)CC(=O)OCC(=O)[C@@]1(O)CC[C@H]2[C@@H]3CCC4=CC(=O)C=C[C@]4(C)[C@H]3[C@@H](O)C[C@@]21C | inactive |
| C[C@]12C=CC(=O)C=C1CC[C@H]1[C@@H]3C[C@@H](O)[C@](O)(C(=O)CO)[C@@]3(C)C[C@H](O)[C@@]12F | inactive |
| Cc1sc2c(c1C)C(c1ccc(Cl)cc1)=N[C@@H](CC(=O)Nc1ccc(OCCOCCOCCOCCNc3cccc4c3C(=O)N(C3CCC(=O)NC3=O)C4=O)cc1)c1nnc(C)n1-2 (stereo not given in full) | inactive |
| NC(=O)Nc1sc(-c2ccc(F)cc2)cc1C(N)=O | inactive |
| CCCOc1ccc2nc(NC(=O)OC)[nH]c2c1 | inactive |
| CCc1c(O)cc(O)c(C(=O)c2ccc(OCCN3CCOCC3)c(OC)c2)c1CC(=O)N(CCOC)CCOC | inactive |
| N#CCC1(n2cc(-c3ncnc4[nH]ccc34)cn2)CN(C2CCN(C(=O)c3ccnc(C(F)(F)F)c3F)CC2)C1 | inactive |
| Cc1oncc1C(=O)Nc1ccc(C(F)(F)F)cc1 | inactive |

Source: PubChem BioAssay AID1347414 (National Center for Advancing Translational Sciences (NCATS), 2020)
